This note sets out measurements from PubChem BioAssay AID1347076 (National Center for Advancing Translational Sciences (NCATS), 2019).

Out of some 400,000 compounds screened, about 13,000 (3.2%) were called active. Not shown: some 18% with an inconclusive outcome. Calls follow the shape of the dose curve; as a rule, active = well fitted cell-killing curve with a large enough effect; inconclusive = small, poorly fitted or top-dose-only effect, or effect the other way; inactive = flat fitted curve, though single readings scatter. The list comes from a sample in which actives are over-represented; it also holds similar structures and randomly drawn compounds. A call without a number means that no potency is given here.
Potency is read from the fitted curve at half-maximal effect.

This assay in a line: qHTS assay for MDR1-selective chemotherapeutics: Primary screen using the drug-selected MDR subline cells KB-V1. Also: nearly all actives have a fitted effect of over 60% in size. The following applies: KB-V1 MDR cells viability, CellTiter-Glo, 72 h; series mostly up to 46.1 µM. The essentials: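 qHTS viability screen in drug-selected KB-V1 MDR cells: 72 h compound treatment at 37 degrees C, ATP luminescence end point.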
In the case of `O=C(c1ccccc1)N1N=C(c2ccccc2O)CC1c1ccc(Br)cc1` (stereo not given), the Potency result is “inactive”.

Turning to `CCOC(=O)C1=CC[C@@H](c2ccccc2)N(S(=O)(=O)c2ccc(C)cc2)[C@H]1c1ccc(CC)cc1`, the Potency entry is “inactive”.

Turning to `COc1cccc(N2CCN(C(=O)CCCCCn3c(=O)[nH]c4ccccc4c3=O)CC2)c1`, the Potency entry is “inactive”.

For `O=[N+]([O-])c1ccc(CN2CC(N3CCC(c4ccccc4)CC3)CS2(=O)=O)cc1` (stereo not given), the Potency entry was “inactive”.

On to `COc1cccc(CN2CCC(C(=O)NC(c3ccc4c(c3)OCO4)c3ccccn3)CC2)c1` (stereo not given), for which the Potency result is “inactive”.

Turning to `O=C(NNC(=O)C1CCN(c2ncccn2)CC1)c1ccccc1`, the Potency result is “inactive”.

Consider `N#Cc1ccc(-c2nc3c(Cl)cc(C(F)(F)F)cn3c2Cc2ccccc2C(F)(F)F)cc1`, for which the Potency entry is “inactive”.

In the case of `Cc1cccc2cc(CN(Cc3cccs3)C(=S)NCc3ccco3)c(=O)[nH]c12`, the Potency was 3.66 µM (active).

For the compound `COc1ccc(CN2C[C@H]3CON(C)[C@H]3C[C@H]2c2ccc(-c3cccc(F)c3)cc2)cc1`, the Potency entry was “inactive”.

For `O=C(Nn1cnc2ccccc2c1=O)c1ccccc1`, the Potency result was “inactive”.

Regarding `Cn1c(NCc2cccnc2)nc2cc(-c3ccc(F)cc3)sc2c1=O`, the Potency entry was “inactive”.

`Cc1cccc(-n2ccnc2SCC(=O)Nc2cccc3ccccc23)c1C`: the Potency result was “inactive”.

On to `COc1ccc(NC(=O)N2CCCC(c3nc(-c4ccc(F)cc4)no3)C2)cc1` (stereo not given), for which the Potency result was “inactive”.

Regarding `O=c1cc(CSc2ncn[nH]2)[nH]c2ccc(F)cc12`, the Potency result was “inactive”.

Regarding `Cc1ccc(C)c(NC(=O)CSc2nc3c(oc4ccccc43)c(=O)n2-c2ccccc2)c1`, the Potency is 7.31 µM (active).

For `COc1ccc2ncc3c(-c4ccc(C)c(C)c4)nn(CC(=O)NC4CCCC4)c3c2c1`, the Potency entry is “inactive”.

Turning to `CCCCCCOc1ccc(OC(=O)c2cccnc2)cc1`, the Potency result was “inactive”.

Turning to `COC(=O)c1ccccc1S(=O)(=O)Nc1ccc(OC)cc1`, the Potency entry is “inactive”.

`C[C@H]1CN([C@@H](C)CO)S(=O)(=O)c2ccc(Br)cc2O[C@H]1CN(C)C(=O)c1cnccn1`: the Potency result is “inactive”.

`CCN1CCN(c2ccc([N+](=O)[O-])cc2C(=O)c2ccc(Cl)cc2)CC1`: the Potency was 23.1 µM (active).

`CC(C)(C)NC(=O)C(CCc1ccccc1)n1c(=O)c(-c2ccccc2)nc2ccccc21` (stereo not given): the Potency entry was “inactive”.

With `O=C(NC1CCCCCC1)C1CCN(C(=O)c2ccc(Cl)cc2)CC1`, the Potency was 14.6 µM (active).

On to `O=C(Cn1nc(C(F)(F)F)c2c1CCCC2)Nc1ccc(Cl)cc1`, for which the Potency entry is “inactive”.

On to `O=C(N/N=C\c1ccc(Br)cc1)c1ccc(Cn2cccn2)o1`, for which the Potency was 11.6 µM (active).

`COc1ccc(C(=O)Cc2cnn(-c3ccccc3)c2)c(O)c1`: the Potency entry was “inactive”.

With `Cc1ccc(-c2nnc3ccc(SCC(N)=O)nn23)cc1`, the Potency result was “inactive”.

As for `Cc1ccc(S(=O)(=O)Oc2ccc(/C=N/NC(=O)c3ccncc3)cc2)cc1`, the Potency entry is “inactive”.

On to `CCOC(=O)[C@]12CCC=C1N(Cc1ccco1)C(=O)[C@H](CC(=O)NCc1cccc(C(F)(F)F)c1)C2`, for which the Potency entry is “inactive”.

Consider `O=C(NC(Nc1nc2ccc([N+](=O)[O-])cc2s1)(C(F)(F)F)C(F)(F)F)c1ccccc1`, for which the Potency was 0.517 µM (active).

`CCCN(Cc1cc2cccc(C)c2[nH]c1=O)S(C)(=O)=O`: the Potency result was “inactive”.

In the case of `COc1ccc(CN2CCC(C)(Oc3cccc(F)c3)C2)c2ccccc12` (stereo not given), the Potency result is “inactive”.

On to `O=C(NCC(F)(F)F)c1ccc(S(=O)(=O)NCCc2ccc3c(c2)OCCO3)cc1`, for which the Potency entry is “inactive”.

On to `CCc1nc2c(OCCOc3ccccc3)cccn2c1N(C)C(=O)c1ccc(OC)cc1`, for which the Potency entry is “inactive”.

In the case of `COc1ccc(C(C(=O)NC2CCCCC2)N(C(=O)Cc2c[nH]c3ccccc23)c2ccccc2)cc1OC` (stereo not given), the Potency is 23.1 µM (active).

Turning to `Cc1ccc(-c2c(N)nc3ncccn23)cc1`, the Potency result is “inactive”.

Regarding `Nc1[nH]c(C(=O)c2ccccc2)c(-c2ccncc2)c1C(=O)NCc1cccc2ccccc12`, the Potency result is “inactive”.

On to `COc1ccc(-c2ccc(C(=O)NC(C)C)c3occc23)c(C)c1`, for which the Potency result is “inactive”.

Consider `CCCNC(=O)C[C@@H]1CC[C@@H]2[C@H](COC[C@H](O)CN2C(=O)c2cc(Cl)cc(Cl)c2)O1`, for which the Potency result is “inactive”.

For `CCN(CC)S(=O)(=O)c1ccc(OC)c(NC(=O)CCc2c(C)noc2C)c1`, the Potency result is “inactive”.

As for `Nc1[nH]c(C(=O)c2ccccc2)c(-c2ccc(Br)cc2)c1C(=O)NC1CC1`, the Potency entry was “inactive”.

As to `CCOC(=O)N1CCN(C(=O)c2ccc(S(=O)(=O)Nc3cccc(C(F)(F)F)c3)cc2)CC1`, the Potency result is “inactive”.

On to `O=C(c1ncn2c1c(=O)[nH]c1ccccc12)N1CCc2ccccc2C1`, for which the Potency entry is “inactive”.

Turning to `CNc1cc(-c2c(OC)cccc2OC)ncn1`, the Potency result is “inactive”.

In the case of `COc1ccccc1N1CCN(c2ncnc3onc(-c4cccc(Cl)c4)c23)CC1`, the Potency result is “inactive”.

Turning to `Cc1ccc(S(=O)(=O)c2c(N)n(C)c3nc4ccccc4nc23)cc1`, the Potency entry was “inactive”.

Turning to `CC(=O)C[C@@H]1OC[C@H](C)N1S(=O)(=O)c1ccc(C)cc1`, the Potency entry is “inactive”.

Regarding `C[C@@H]1CN([C@@H](C)CO)C(=O)CCCn2nncc2CO[C@@H]1CN(C)S(=O)(=O)c1ccc(-c2ccccc2)cc1`, the Potency entry was “inactive”.

In the case of `Cc1cccc(C=CC(=O)c2ccc(Cl)cc2)c1`, the Potency result is “inactive”.

For the compound `COc1cccc(NCCC(=O)c2cccc([N+](=O)[O-])c2)c1`, the Potency result was “inactive”.

Consider `Cc1ccc(Cn2c(C)c3cnn(CC(=O)NCc4ccccc4)c(=O)c3c2C)cc1`, for which the Potency entry was “inactive”.

For the compound `CC(=O)N1CCN(Cc2cc(=O)oc3cc(C)ccc23)CC1`, the Potency result was “inactive”.

With `CN(NC(=O)c1ccccc1F)c1nc(C(F)(F)F)nc2ccccc12`, the Potency entry was “inactive”.

In the case of `CN(CC(=O)NCC(c1ccccc1)N1CCCC1)S(=O)(=O)c1ccc(Cl)cc1` (stereo not given), the Potency is 20.6 µM (active).

On to `COc1ccccc1N(CC(=O)Nc1ccccc1C(=O)N1CCCC1)S(C)(=O)=O`, for which the Potency entry is “inactive”.

With `O=C(CC[C@H]1O[C@@H](n2ccc(=O)[nH]c2=O)[C@H](O)[C@@H]1O)N[C@H](Cc1ccccc1)C(=O)NCc1ccco1`, the Potency result was “inactive”.

Take `COc1cccc(-c2cnc(C(O)c3ccccc3OC)[nH]2)c1` (stereo not given): the Potency result was “inactive”.

In the case of `C[C@@H]1CCCCO[C@H](CN(C)Cc2ccccc2)[C@@H](C)CN([C@H](C)CO)C(=O)c2cc(NS(=O)(=O)c3ccc(Cl)cc3)ccc2O1`, the Potency entry was “inactive”.

Turning to `COc1cccc(NC(=O)CN(C)C(=O)/C=C/c2cn(-c3ccccc3)nc2-c2cccs2)c1`, the Potency result is “inactive”.

Regarding `CCN(Cc1cc2cc(C)ccc2[nH]c1=O)S(=O)(=O)c1ccccc1`, the Potency was 3.66 µM (active).

On to `O=C(C1CCN(S(=O)(=O)c2ccc(Br)s2)CC1)N1CCN(c2ccccc2)CC1`, for which the Potency result was “inactive”.

For `COc1ccc(C2=NN(C(C)=O)C(c3ccccc3)C2)cc1` (stereo not given), the Potency entry is “inactive”.

With `CCOc1cc(N2CCOCC2)c(OCC)cc1NC(=O)COc1cccc2cccnc12`, the Potency is 5.17 µM (active).

Consider `Cc1cc(-c2csc(N)n2)c(C)n1Cc1ccccc1`, for which the Potency result is “inactive”.

`CCN(CC)CCNC(=O)c1ccc(NC(=O)c2cc(-c3ccncc3)nc3ccccc23)cc1`: the Potency result was “inactive”.

As for `O=C(Nc1cccc(Cc2ccccc2)c1)Nc1ccc2nc([C@@H]3O[C@H](CO)[C@@H](O)[C@H](O)[C@H]3O)[nH]c2c1`, the Potency entry was “inactive”.

On to `O=C(O)CCCCCNc1ncnc2ccc(Br)cc12`, for which the Potency entry is “inactive”.

With `CC1CCC2(CC1)NC(=O)N(CC(=O)NCc1ccco1)C2=O` (stereo not given), the Potency entry was “inactive”.

For the compound `Cc1c(Nc2cc(N3CCCC(C)C3)c3nonc3c2[N+](=O)[O-])c(=O)n(-c2ccccc2)n1C` (stereo not given), the Potency result is “inactive”.

`COc1ccc(C/C(N)=N/OC(=O)c2ccco2)cc1OC`: the Potency entry is “inactive”.

As for `CCc1ccc(NC(=O)c2ccc(Cn3cc([N+](=O)[O-])cn3)cc2)cc1`, the Potency was 4.61 µM (active).

Turning to `Cc1cccc(C)c1NC(=O)COC(=O)c1c(C)nn(-c2ccccc2)c1C`, the Potency result is “inactive”.

Regarding `C[C@@H]1CN([C@H](C)CO)C(=O)CCCn2nncc2CO[C@@H]1CN(C)S(=O)(=O)c1cccc(C#N)c1`, the Potency entry was “inactive”.

For the compound `CCCn1c(NCc2ccccc2F)nc2ccccc21`, the Potency result is “inactive”.

With `Cc1nn(-c2ccccc2)c(C)c1/C=C/C(=O)OC(C)C(N)=O` (stereo not given), the Potency was 23.1 µM (active).

For `O=C(c1cccs1)N1CCN(Cc2ccc3c(c2)OCO3)CC1`, the Potency result is “inactive”.

On to `COc1cc(/C=C2\Oc3ccc(C#Cc4ccc(O)cc4)cc3C2=O)cc(OC)c1`, for which the Potency is 7.31 µM (active).

For the compound `CCOc1ccc(NC(=O)c2ccccc2NS(C)(=O)=O)cc1`, the Potency entry was “inactive”.

With `CC/C(C)=N/Nc1nc2sc3c(c2c(=O)[nH]1)CC(C)(C)OC3`, the Potency result is “inactive”.

With `COc1ccc(/C=C/C(=O)Nc2ccc3c(c2)OCCO3)cc1OC`, the Potency is 20.6 µM (active).

Turning to `CCS(=O)(=O)N1CCc2cc(C(=O)NCc3ccc(OC)cc3)ccc21`, the Potency result was “inactive”.

`Cc1ccc(S(=O)(=O)N(CCc2ccccc2)c2ccc3c(c2)C2CC3CCN2C(=O)OCc2ccccc2)cc1` (stereo not given): the Potency entry was “inactive”.

Take `CCCn1nc(NC(=O)C(C)C)c2cc3cc(OC)ccc3nc21`: the Potency result is “inactive”.

`Cc1ccc(Nc2nnc(SCC(=O)c3cc4ccccc4o3)s2)cc1C`: the Potency is 20.6 µM (active).

Turning to `COc1ccc(-c2nc3c4ccccc4n(CC(=O)Nc4ccc(C(C)=O)cc4)c(=O)n3n2)cc1`, the Potency result was “inactive”.

For `COc1ccc(C(=O)O/N=C(\N)Cc2ccc(Cl)cc2Cl)cc1OC`, the Potency was 23.1 µM (active).

Take `COc1ccc(CC(=O)Nc2ccc(-c3nc4ccccc4s3)c(C)c2)cc1`: the Potency result is “inactive”.

In the case of `CC(C)COP(=O)(c1ccc(N(C)C)cc1)C(Nc1ccccc1)c1cccnc1` (stereo not given), the Potency is 23.1 µM (active).

Take `COc1ccccc1NC(=O)COC(=O)COc1ccccc1F`: the Potency entry is “inactive”.

Regarding `COCCNCCOCCOc1cccc(OC)c1`, the Potency entry was “inactive”.

With `CC1=C(C(=O)NC2CC(C)(C)Cc3c2cnn3-c2ccc(C)cc2)OCCO1` (stereo not given), the Potency entry is “inactive”.

For `CCCCN(C=O)c1c(CC)nc2c(OCCC3CCCCC3)cccn12`, the Potency result was “inactive”.

Turning to `CCc1nc2c(OCCOc3ccc(F)cc3)cccn2c1N(C)C(=O)c1ccccc1F`, the Potency result was “inactive”.

As for `COc1cccc(C(=O)Nc2ccc3nc4n(c(=O)c3c2)CCCCC4)c1`, the Potency result is “inactive”.

In the case of `COC(=O)N/N=C/c1cn(CCCOc2ccc(C)cc2)c2ccccc12`, the Potency is 18.4 µM (active).

Regarding `CCOC(=O)c1cccc(NC(=O)CCn2nnc3ccccc32)c1`, the Potency is 8.2 µM (active).

Regarding `Cc1ccc(Cn2cc(CN3CC(N4CCN(C)CC4)CS3(=O)=O)nn2)cc1` (stereo not given), the Potency entry was “inactive”.

On to `CCOc1ccccc1NC(=O)Cn1nnc(C(=O)NCc2cccs2)c1N`, for which the Potency was 0.58 µM (active).

Consider `O=C(Nc1ccc(-c2nc3ccccc3[nH]2)cc1)c1ccncc1`, for which the Potency entry is “inactive”.

On to `CCOC(=O)C1CCCN(S(=O)(=O)c2cc(-c3cc(C)no3)ccc2OC)C1` (stereo not given), for which the Potency result is “inactive”.

In the case of `Cc1ccccc1NC(=O)Cn1cc(C(=O)c2cccs2)c2ccccc21`, the Potency result was “inactive”.
